Rows were chosen to be rich in hits. Some 14% of all compounds tested hit in one or more screens of this group.
FBPA Giardia inh: qHTS Assay for Inhibitors of Fructose-1,6-bisphosphate Aldolase from Giardia Lamblia. A8B2U2. 0.71% of 290,000 active. Potency, µM (highest dose often 59.6 µM), inactives show at the top dose activity, negative = inhibition, hits mostly inhibitors. purified Giardia FBPA. AID 2451, 2010; also: potency is read from the fitted curve at half-maximal effect; nearly all actives have a fitted effect of over 55% in size
Target sequence (A8B2U2 whole entry, looked up): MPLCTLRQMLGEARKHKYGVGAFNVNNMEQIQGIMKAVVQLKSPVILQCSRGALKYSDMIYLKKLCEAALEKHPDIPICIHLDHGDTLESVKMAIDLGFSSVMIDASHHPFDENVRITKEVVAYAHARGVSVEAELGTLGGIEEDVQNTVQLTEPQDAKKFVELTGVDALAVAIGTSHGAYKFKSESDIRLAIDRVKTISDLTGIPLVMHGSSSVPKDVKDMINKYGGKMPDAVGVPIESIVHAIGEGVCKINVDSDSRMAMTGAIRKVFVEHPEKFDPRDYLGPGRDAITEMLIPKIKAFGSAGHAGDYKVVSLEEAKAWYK
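40 nM FBPA preincubated 10 min at RT with compound (up to 57.5 uM final), then substrate plus GAPDH/TPI/NAD/arsenate coupling and diaphorase/resazurin added. Fluorescence read after 20 min at RT, 525/598 nm.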
Pf growth 96h: Primary qHTS for delayed death inhibitors of the malarial parasite plastid, 96 hour incubation; P. falciparum luciferase reporter growth, 96 h; Potency, µM (titrated, usually from 28.7 µM), for the others: at the highest dose activity change, negative = inhibition, hits mostly inhibitors; 6.9% of 320,000 active; also: potency is read from the fitted curve at half-maximal effect
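Two parasite generations (96 h, 37 C, 5% CO2) of compound exposure in infected erythrocytes (0.05% parasitemia, 2% hematocrit). Luciferase-reporter P. falciparum; decreased luminescence indicates inhibited growth, aimed at apicoplast-acting delayed death.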
Pf growth 48h: Primary qHTS for delayed death inhibitors of the malarial parasite plastid, 48 hour incubation | P. falciparum luciferase growth in erythrocytes, 48 h | Potency, µM (highest dose often 28.7 µM), without a hit: at the top dose activity change, negative = inhibition, most hits filed as inhibitors | 5.9% of 310,000 active | AID 504832, 2011; also: potency is read from the fitted curve at half-maximal effect
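First compound was added to culture medium, then infected red cells at 0.1% parasitemia and 2% hematocrit (final). After incubation at 37 C under 5% CO2, luciferase detection reagent was dispensed and light output recorded.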
Sm TGR block: qHTS Assay for the Inhibitors of Schistosoma Mansoni Peroxiredoxins. Schistosoma mansoni thioredoxin glutathione reductase (TGR), Q962Y6. purified TGR, DTNB reduction, TNB absorbance 405 nm. Potency, µM (doses to about 114 µM), for the others: at the highest dose activity change, negative = inhibition, most hits filed as inhibitors. 3% of 360,000 active. AID 485364, 2010; also: potency is read from the fitted curve at half-maximal effect; nearly all actives have a fitted effect of over 60% in size
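TGR 20 nM + NADPH 100 uM (dispensed conc.), cpd preinc 15 min RT; start with NADPH (500 uM addition) then DTNB (15 mM addition). Kinetic TNB absorbance, 405 nm filter. Four-parameter Hill fit across titration.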
HCMV antiviral: qHTS Assay for inhibitors of the human cytomegalovirus (HCMV); HFF cells, HCMV-luciferase reporter, 72 h; active compounds read low; activity change, negative = inhibition, % at 57.5 µM; 4.5% of 410,000 active; AID 1259415, 2018; in the data active = activity change below about -60%; inconclusive = no clear call, values can overlap the other calls; inactive = above about -39%
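Human foreskin fibroblasts infected with luciferase-reporter HCMV at MOI 1 PFU/cell, compounds at two doses. Luciferase measured 72 h post infection; normalized to buffer-only basal and Salinomycin (10uM) controls.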
The depositor's hits bear a star; ? = inconclusive; · = no result shown; ! = not active in a repeat; [ ] = another dose, or the depositor's remark. Unless noted, calls follow the shape of the dose curve; as a rule, active = well fitted curve in the direction sought with a large enough effect; inconclusive = small, poorly fitted or top-dose-only effect, or another doubt; inactive = no such curve, though single readings can be large; an effect the other way counts as inactive or inconclusive. % is scaled to controls: 0 for no effect and ±100 for the full control effect.

SMILES	FBPA Giardia inh	Pf growth 96h	Pf growth 48h	Sm TGR block	HCMV antiviral
COc1cc(/C=C/C(=O)c2ccc3c(c2)OCCO3)cc(Br)c1OCC(=O)N(C)C	3%	?	?	-14%	-97*
CNc1c2cccc(C)c2nc2c(C(=O)NCCN(C)C)cccc12	·	·	·	·	-100*
Cc1ccc(NC(=O)c2ccc(Cl)c(N3C(=O)C=CC3=O)c2)cc1	-29%	38%	51%	0.56µM*	-12
Cc1cccc2cc(C#N)c(NCCCNS(=O)(=O)c3ccc(Cl)cc3)nc12	-5%	-24%	0%	6%	-67*
CC1=C(C(=O)OC2CCCCC2)C(c2ccc(F)cc2)NC(=O)N1 (stereo not drawn)	2%	9.3µM*	4%	8%	-38
COc1cc(CN2CCN(S(=O)(=O)c3ccc(NC(C)=O)cc3)CC2)cc(OC)c1O	?	14%	-1%	?	·
Cc1ccc(S(=O)(=O)N2CCC(C(=O)N3CCCCCCC3)CC2)cc1C	·	·	·	·	-26
CCOC(=O)c1ccc(N2C(=O)c3[nH]nc(-c4ccc(C)cc4)c3C2c2ccc(O)c(OCC)c2)cc1 (stereo not drawn)	·	·	·	-4%	-101*
Cc1cccc(C(=O)Nc2cc(S(=O)(=O)N3CCOCC3)ccc2N2CCCCC2)c1	·	?	7.4µM*	9%	?
COc1cccc(C2C(C#N)=C(N)Oc3cc(C)n(Cc4ccccn4)c(=O)c32)c1OC (stereo not drawn)	-11%	26%	-12%	-16%	52
Nc1nc(-c2cccs2)c(CC(=O)O)s1	-7%	23%	-5%	40µM*	-19
COc1ccc(CN2C(=O)c3cccnc3C2Nc2cc(Cl)ccc2OC)cc1 (stereo not drawn)	?	?	5.2µM*	-9%	19
CC(C)OC(=O)c1ccc(NCc2cc(O)ccc2O)cc1	·	·	·	·	-63*
CSCCC(C(=O)N1CC2(C)CC1CC(C)(C)C2)N1C(=O)c2ccccc2C1=O (stereo not drawn)	-2%	13µM*	-22%	-28%	34
COc1ccc(-c2nnn(CC(=O)N(Cc3cccs3)C(C)C(=O)NC3CCCC3)n2)cc1OC (stereo not drawn)	17%	?	?	5%	16
O=C(c1ccco1)N1CCN(C(=O)c2cc3c(s2)-c2ccccc2OC3)CC1	-4%	?	5%	25µM*	-4
Cc1cc(C)cc(NC(=O)CN2CCC(C(=O)c3ccccc3)CC2)c1	3%	20%	-9%	0%	-35
COc1ccc(F)cc1CN1CCN(c2ncnc3scc(-c4ccccc4)c23)CC1	1%	?	60%	4%	-75*
Cc1[nH]c2c(C)cccc2c1CCNS(=O)(=O)c1cccc([N+](=O)[O-])c1	-8%	36%	-11%	-5%	65
COc1ccc(NC(=O)/C(Cl)=C(/Cl)S(=O)Cc2ccccc2Cl)cn1 (stereo not drawn)	-1%	7.4µM*	?	0.089µM*	·
COc1ccc(CCNC(=O)CSc2nc3scc(-c4ccccc4)c3c(=O)[nH]2)cc1	·	·	·	·	-34
O=C(Nc1cc(S(=O)(=O)N2CCOCC2)ccc1N1CCCCC1)c1ccccc1	·	4.7µM*	?	-6%	?
Cc1ccc(-n2ncc(Br)c(Br)c2=O)cc1	6%	19%[5.75 µM]	-23%	6.3µM*	·
Cc1ccc(SCc2[nH]nc3c2C(c2ccco2)C(C#N)=C(N)O3)cc1 (stereo not drawn)	-11%	·	17%	?	-17
Cc1cccc(NC(=O)C(c2ccccc2Cl)N2CCOCC2)c1 (stereo not drawn)	4%	15µM*	12µM*	-4%	39
SMILES	FBPA Giardia inh	Pf growth 96h	Pf growth 48h	Sm TGR block	HCMV antiviral
COc1ccc(-c2cc(C(F)(F)F)n3nc(C(=O)Nc4ccc(Cl)cc4C(F)(F)F)cc3n2)cc1OC	·	·	·	-2%	29
CC(C)c1ccc(C(=O)Nc2ccc(S(=O)(=O)NC3=NCCCCC3)cc2)cc1	·	·	·	·	-28
O=C(CCc1ccccc1)N/N=C\c1cc2c(cc1Br)OCO2	5%	?	42%	0%	13
CCOc1ccc(S(=O)(=O)n2cc(-c3ccccc3)c(N)n2)cc1	3%	?	?	8%	74
CCCCN(CCCC)c1nc(-c2ccccc2)nc2ccccc12	·	·	·	-2%	-21
O=C1NC(c2ccccc2)(C(F)(F)F)SC2=CCCCCN12 (stereo not drawn)	-8%	?	0%	25µM*	28
Cc1cccc(NS(=O)(=O)c2ccc3c(c2)n(C)c(=O)n3C)c1C	·	·	·	12%	53
COc1ccc(CNC(=O)C(=O)NCc2ccncc2)cc1	-1%	20%	7%	·	4
CCOC(=O)[C@H](CCc1ccccc1)N[C@@H](C)C(=O)N1CCC[C@H]1C(=O)O	-12%	6µM*!	-26%	-9%	59
O=[N+]([O-])c1ccc(N2CCc3ccccc3C2)cc1	-7%	0%	37%	2%	-102*
O=c1[nH]c(/C(Cl)=C/c2cccc(F)c2)nc2cc(C(F)(F)F)ccc12	6%	-15%	15%	-1%	?
Cc1ccc(CN(C)C(=O)C2CCN(C(=O)Nc3ccccc3)CC2)o1	·	-6%	-17%	?	-26
CCCNC(=O)Cn1c(=O)n(C)c2ccccc21	0%	-20%	-1%	9%	8
COc1ccc(CC(NC(C)=O)C(=O)NC2CCN(S(=O)(=O)c3ccccc3)CC2)cc1OC (stereo not drawn)	1%	5.2µM*	1%	-32%	22
C/C=C1\NC(=O)[C@H](C)NC(=O)[C@@H](NC(=O)[C@@H](Cc2ccc(O)cc2)NC(=O)[C@@H](NC(=O)/C(C)=C/C)C(C)C)[C@@H](C)OC(=O)[C@H](CCCCc2ccc(O)cc2)NC(=O)[C@@H](CCC(=O)O)NC1=O	·	·	·	·	-2
COc1cc(CC(NC(C)=O)C(=O)NC2CCN(C(=O)Nc3ccccc3C)CC2)cc(OC)c1 (stereo not drawn)	·	1.7µM*	14%	5%	-25
COc1ccc(N2C(=O)CC(=O)NC2=O)cc1	-6%	-5%	28%	?	13
CC(C)(N)C(=O)N[C@@H](Cc1cnc[nH]1)C(=O)N[C@H](Cc1ccc2ccccc2c1)C(=O)N[C@H](Cc1ccccc1)C(=O)N[C@@H](CCCCN)C(N)=O	7%	·	·	·	·
CC(C)CC(NC(=O)C1CCCCC1)C(=O)Nc1cccc(C(F)(F)F)c1 (stereo not drawn)	·	·	·	10%	-5
CCOC(=O)Cn1c2c(c(=N)c3c1CCC3)CCCC2	-3%	0.19µM*	?	3%	?
O=C(CC1N=C2c3ccccc3N=C(SCC(=O)Nc3cccc(Cl)c3)N2C1=O)NCc1cccs1 (stereo not drawn)	·	·	·	8%	-4
COc1ccc(N2CCN(C(CNS(=O)(=O)c3c(C)cc(C)cc3C)c3ccco3)CC2)cc1 (stereo not drawn)	·	·	·	-6%	?
